Our source for the growth values is PubChem BioAssay (NCI).

The panel holds about 83,000 compounds, 20% with a hit somewhere; the sample as a whole holds those more often.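 How to read the values: 0–100, growth inhibition (40 = 60% inhibited); 0, no net growth; -100 to 0, cell death (-40 = 40% of starting cells died; -100 = all dead).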 A number with no mark means an inactive call. Calls of active or inactive are those of the source. The calls were made as follows: active = growth percent below 10; inactive = the rest.

Some test systems named below: NCI-H226 lung; NCI-H322M lung; HOP-62 NSCLC; HOP-92 NSCLC; NCI-H522 lung; A549/ATCC NSCLC; 786-0 renal; COLO 205 colon; NCI-H460 lung.
Common to all, as to assay: NCI-60 one-dose screen, 48 h (100 = growth as untreated, 0 = no growth, -100 = all killed)
Conditions in all cases: 10 µM unless noted

With `Nc1cc(N)nc(SCC(=O)O)n1`, the growth with NCI-H226 lung is 103%; in the experiment on NCI-H322M lung, 102%; with HOP-62 NSCLC, 104%; in the experiment with HOP-92 NSCLC, 97.3%; in the experiment with NCI-H522 lung, 79.7%; in the experiment on A549/ATCC NSCLC, 88%. For the same molecule, the growth with 786-0 renal was 99.1%; with COLO 205 colon it was 114%.
With `CNCc1cccc2c1OCCOCCOCCN(CCN1CCOCC1)S(=O)(=O)c1ccc(cc1)-c1cnc(N)c(n1)C(=O)N2`, the growth in the experiment on NCI-H226 lung is 78.4%; in the experiment with NCI-H322M lung, 49.8%; in the experiment with HOP-62 NSCLC, 100%; in the experiment on NCI-H460 lung, 30.7%; in the experiment with HOP-92 NSCLC, 87.9%; in the experiment on NCI-H522 lung it was 49%. Further, the growth with A549/ATCC NSCLC was 46.4%; in the experiment on 786-0 renal it was 10.6%; in the experiment with COLO 205 colon it was 22.3%.
As to `O=C(CCc1nnco1)c1nc2ccc([N+](=O)[O-])cc2[nH]1`, the growth in the experiment with NCI-H226 lung was 99.4%; in the experiment with NCI-H322M lung, 99.1%; in the experiment on HOP-62 NSCLC it was 113%; in the experiment with NCI-H460 lung, 108%; in the experiment with HOP-92 NSCLC, 119%; with NCI-H522 lung it was 101%. For the same molecule, the growth was 100% in the experiment on A549/ATCC NSCLC, 111% in the experiment with 786-0 renal and 121% in the experiment on COLO 205 colon.
Consider `COc1ccc(NC(=O)Nc2ccc(Nc3nc(C)cc(Nc4ccc(C)cc4)n3)cc2)cc1`, for which the growth in the experiment on NCI-H226 lung is -71.4% (active); in the experiment with NCI-H322M lung, -74.7% (active); with HOP-62 NSCLC it was -94.1% (active); in the experiment with NCI-H460 lung, -74.2% (active); in the experiment on HOP-92 NSCLC, -54.1% (active); in the experiment with NCI-H522 lung, -74.8% (active). For the same molecule, the growth in the experiment on A549/ATCC NSCLC was -83% (active); in the experiment with 786-0 renal, -93.8% (active); in the experiment with COLO 205 colon, -78.7% (active).
Consider `CCCCn1c(=O)c(/C=C/C(=O)/C=C/c2ccc(OC)cc2)cc2cc(Cl)ccc21`, for which the growth was 72.7% with NCI-H322M lung; 102% in the experiment on HOP-62 NSCLC; 20.7% with NCI-H460 lung; 102% in the experiment on HOP-92 NSCLC; 56.3% in the experiment with NCI-H522 lung; 51.1% in the experiment on A549/ATCC NSCLC. In addition, the growth in the experiment on 786-0 renal is 28.4%; with COLO 205 colon, 88.3%.
Take `CC1=C/C(=N\N=C2/C=C(C)CC(C)(C)C2)CC(C)(C)C1`: the growth in the experiment with NCI-H226 lung was 106%; in the experiment on NCI-H322M lung, 92.7%; with HOP-62 NSCLC, 90.9%; in the experiment on NCI-H460 lung, 104%; in the experiment on HOP-92 NSCLC, 92.3%; in the experiment on NCI-H522 lung it was 81.4%. The growth was 88.6% in the experiment with A549/ATCC NSCLC, 102% with 786-0 renal and 119% with COLO 205 colon.
Regarding `O=C1Nc2ccc(Cl)cc2/C1=N/c1nc(-c2ccc(Cl)cc2)cs1`, the growth in the experiment with NCI-H226 lung is 36.9%; in the experiment on NCI-H322M lung, 48.9%; in the experiment with HOP-62 NSCLC, -5.13% (active); with NCI-H460 lung, -10.2% (active); in the experiment with HOP-92 NSCLC, -13.1% (active); with A549/ATCC NSCLC, 7.91% (active). For the same molecule, the growth in the experiment on 786-0 renal is -16.2% (active); in the experiment on COLO 205 colon, -51.6% (active).
Take `COC(=O)/C=C1\SC(=Nc2cccc(Cl)c2)N(CCc2c[nH]c3ccccc23)C1=O`: the growth in the experiment on NCI-H322M lung is 62%; with HOP-62 NSCLC, 41.5%; with NCI-H460 lung it was 51.3%; in the experiment on HOP-92 NSCLC, 82.4%; in the experiment with NCI-H522 lung it was 24.2%; in the experiment with A549/ATCC NSCLC it was 48%. The growth was 60.6% in the experiment on 786-0 renal and 12.1% in the experiment with COLO 205 colon.
Consider `Nc1c(C(=O)Nc2ccccn2)sc2nc3c(cc12)CCCCC3`, for which the growth was 77% in the experiment with NCI-H226 lung; 52.6% with NCI-H322M lung; 40.2% in the experiment on HOP-62 NSCLC; 6.46% (active) in the experiment on NCI-H460 lung; 67.5% in the experiment on HOP-92 NSCLC; 2.61% (active) with NCI-H522 lung. In addition, the growth with A549/ATCC NSCLC is 20.9%; in the experiment on 786-0 renal, 27.6%; with COLO 205 colon it was 6.18% (active).
For `O=C(Nc1cc(Br)ccn1)c1cc2cc(Nc3nc(-c4ccccc4)nc4ccccc34)ccc2oc1=O`, the growth with NCI-H226 lung was 117%; with NCI-H322M lung it was 111%; in the experiment on HOP-62 NSCLC it was 103%; in the experiment with NCI-H460 lung it was 106%; in the experiment with HOP-92 NSCLC, 105%; in the experiment with NCI-H522 lung it was 95.2%. The results for the growth in the experiment with A549/ATCC NSCLC, in the experiment with 786-0 renal and with COLO 205 colon were 104%, 94.2% and 105%, respectively.
For `COc1cc(C(=O)Nc2cc(OC)c3ccn(C)c3c2)cc2c1C[C@]1(C)CC[C@@H](O)C(C)(C)[C@H]1O2`, the growth was 76.7% in the experiment on NCI-H226 lung; 57.3% in the experiment with NCI-H322M lung; 11.7% in the experiment on HOP-62 NSCLC; 14% in the experiment on NCI-H460 lung; 8.71% (active) in the experiment with HOP-92 NSCLC; -3.97% (active) in the experiment with NCI-H522 lung. Moreover, the values for the growth with A549/ATCC NSCLC, in the experiment on 786-0 renal and in the experiment with COLO 205 colon were 24.1%, 0.587% (active) and 3.69% (active), respectively.
As to `Nc1c(C(=O)Nc2cccc3ccccc23)sc2nc3c(cc12)COCC3`, the growth in the experiment on NCI-H226 lung is 98%; in the experiment with NCI-H322M lung it was 82.4%; with HOP-62 NSCLC it was 39.9%; in the experiment on NCI-H460 lung, 31.1%; in the experiment on HOP-92 NSCLC, 61.1%; in the experiment with NCI-H522 lung, 26.4%. The growth is 50.9% in the experiment with A549/ATCC NSCLC, 38.6% with 786-0 renal and 58.7% with COLO 205 colon.
For `Cc1[nH]c2ncnc(Oc3ccc(NC(=O)Nc4ccc(Cl)c(C(F)(F)F)c4)cc3)c2c1C`, the growth with NCI-H226 lung is 75.1%; in the experiment with NCI-H322M lung, 69.6%; in the experiment on HOP-62 NSCLC it was 59.3%; with NCI-H460 lung, 36.1%; in the experiment on HOP-92 NSCLC it was 91.9%; in the experiment on NCI-H522 lung it was 25.3%. The growth is 45.3% with A549/ATCC NSCLC, 84% in the experiment with 786-0 renal and 60.3% in the experiment on COLO 205 colon.
For `O=C1NC(SCc2ccc(F)cc2)=N/C1=C/c1cccc(OCc2ccc(Cl)cc2)c1`, the growth in the experiment on NCI-H226 lung was -7.92% (active); with NCI-H322M lung it was 50.3%; in the experiment on HOP-62 NSCLC it was 45.9%; in the experiment on NCI-H460 lung, 11.8%; with HOP-92 NSCLC, 68%; in the experiment with NCI-H522 lung, 67.5%. Also, the values for the growth with A549/ATCC NSCLC, in the experiment with 786-0 renal and in the experiment on COLO 205 colon were 26.2%, -33.3% (active) and 55.3%, respectively.
